p53null 39C kill = kills p53 null cells at the nonpermissive temperature; Potency, µM (series often up to 46.1 µM), hits mostly cytotoxic; AID 904; 55,000 compounds, 0.97% hits; H1299 p53-null (neo) cells, 39C, ATPlite viability, 24 h; further: nearly all actives have a fitted effect of over 50% in size
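Following overnight plating at 37C (600 cells/well), H1299-neo or H1299-p53A138V cells are dosed up to 46 uM. Incubation lasts 24 hr at 39C before ATP detection.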
GALC G270D up = raises human GALC G270D mutant activity in cells; 145M-Twi-hGALC-G270D cells (Twitcher mouse brain line with human GALC G270D), HMU-beta-Gal fluorescence, 48 h; Potency, µM (doses to about 57.5 µM), hits mostly activators; 45,000 compounds, 0.1% hits; further: nearly all actives have a fitted effect of over 65% in size
Target sequence (P54803 whole entry G286D): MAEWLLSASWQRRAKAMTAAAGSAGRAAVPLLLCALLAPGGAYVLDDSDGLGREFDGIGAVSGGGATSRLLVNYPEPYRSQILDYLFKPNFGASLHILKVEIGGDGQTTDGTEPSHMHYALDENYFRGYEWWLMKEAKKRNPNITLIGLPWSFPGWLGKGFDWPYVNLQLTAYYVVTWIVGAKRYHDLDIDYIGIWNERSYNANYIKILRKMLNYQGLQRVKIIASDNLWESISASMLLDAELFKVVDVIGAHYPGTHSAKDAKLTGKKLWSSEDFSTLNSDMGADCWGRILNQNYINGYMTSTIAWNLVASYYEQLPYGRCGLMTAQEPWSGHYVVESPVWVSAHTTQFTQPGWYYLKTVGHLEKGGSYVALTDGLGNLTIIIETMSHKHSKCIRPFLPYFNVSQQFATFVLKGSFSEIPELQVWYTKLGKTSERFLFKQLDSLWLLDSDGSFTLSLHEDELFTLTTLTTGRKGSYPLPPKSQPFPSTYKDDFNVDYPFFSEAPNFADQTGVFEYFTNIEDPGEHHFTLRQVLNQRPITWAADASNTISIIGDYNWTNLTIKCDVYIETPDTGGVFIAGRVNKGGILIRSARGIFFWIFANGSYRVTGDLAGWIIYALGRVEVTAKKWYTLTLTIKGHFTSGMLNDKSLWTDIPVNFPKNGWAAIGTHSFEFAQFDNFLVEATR
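Live 145M-Twi cells (Twitcher mouse brain-derived, GALC-null) stably expressing human GALC-G270D, with a wild-type GALC line, were compound-treated. Residual GALC activity was then read as fluorescence from 0.1 mM final HMU-β-gal at pH 5.2; higher signal means activation.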
p53null 32C tox = p53 null cell cytotoxicity, permissive temperature; H1299-neo p53 null cells, ATP luminescence, 24 h, 32C; 55,000 compounds, 0.62% hits; Potency, µM (series often up to 46.1 µM), hits mostly cytotoxic; AID 903; further: nearly all actives have a fitted effect of over 55% in size
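ATP-content luminescence in p53-null H1299-neo cells after 24 h compound exposure (up to 46 uM) at 32C permissive temperature; 0% and 100% killing set by DMSO and 100 uM tamoxifen; Hill-equation AC50.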
FH mod = Identification of activators of human fumarate hydratase by quantitative high-throughput screening. FH coupled MDH/diaphorase resazurin fluorescence, 15 min. Fumarate hydratase, mitochondrial (Homo sapiens), P07954. 54,000 compounds, 0.22% hits. Potency, µM (highest dose often 79.9 µM), actives largely listed as inhibitors; further: the screen sought activators but most active calls are inhibition curves; nearly all actives have a fitted effect of over 45% in size
NTMT1 inh = blocks human N-terminal methyltransferase 1 activity; Q9BV86; NTMT1 MTase-Glo SAH luminescence, purified enzyme; Potency, µM (highest dose often 114 µM), usual class: inhibitors; 59,000 compounds, 2.5% hits; further: nearly all actives have a fitted effect of over 65% in size
GPR32 ag = GPR32 (DRV1) agonism, beta-arrestin recruitment | activation, % at 76.9 µM | 48,000 compounds, 2.5% hits | O75388 | CHO-K1 GPR32 beta-arrestin PathHunter luminescence, 90 min; zero percent set by DMSO-only wells;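 active means activation of at least 60% and not above a set upper limit, about 1 call in 100 departs from these limits; inconclusive means activation of 40% to 60%, or above that upper limit; inactive means activation under 40%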
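Agonism was scored as beta-arrestin recruitment to ProLink-fused GPR32 in stably transfected CHO-K1 cells, giving a chemiluminescent beta-Gal signal; compounds were incubated 90 min at 37 °C.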
Large screens that a line does not name were inactive; ! = not active in a repeat. This is a sample that favours compounds with a hit; in the whole collection about 3.9% have one here. Unless noted, the call rests on the fitted dose curve; in most records, active means well fitted curve in the direction sought with a large enough effect; inconclusive means small, poorly fitted or top-dose-only effect, or another doubt; inactive means no such curve, though single readings can be large; an effect the other way counts as inactive or inconclusive.

CCN(c1cccc(C)c1)S(=O)(=O)c1ccc2[nH]cc(C(=O)NCCCOC)c(=O)c2c1	GPR32 ag 96.5
CCOc1cc2ncc(C#N)c(Nc3ccc(F)c(Cl)c3)c2cc1NC(=O)C=CCN(C)C	NTMT1 inh 3.8µM (no result: p53null 39C kill, GALC G270D up, p53null 32C tox, GPR32 ag)
Nc1ccc(-c2ccc3ccccc3n2)cc1	FH mod inconclusive (no result: p53null 39C kill, GALC G270D up, p53null 32C tox, NTMT1 inh)
CCN1CCN(c2nc3c(S(=O)(=O)c4ccc(C)cc4)nnn3c3ccsc23)CC1	NTMT1 inh 79µM
Cc1cc(-c2nnc3n2CCCCC3)c(C)n1-c1ccncc1	none (no result: p53null 39C kill, GALC G270D up, p53null 32C tox, FH mod, GPR32 ag)
Cc1cc(-c2ccccc2)nc2c(C(=O)Nc3ccc4c(c3)CCC4)cnn12	none (no result: p53null 39C kill, GALC G270D up, p53null 32C tox, FH mod, GPR32 ag)
COc1ccc(F)cc1S(=O)(=O)NCCc1csc(-c2ccc(Cl)cc2)n1	p53null 39C kill 20µM, FH mod inconclusive
Clc1ccc2ncc(-c3cccc(NC4CCNC4)n3)n2c1 (stereo not drawn)	NTMT1 inh inconclusive (no result: p53null 39C kill, GALC G270D up, p53null 32C tox, GPR32 ag)
COc1ccc(-c2ccc3c(N)c(C(=O)Nc4cccc(C)c4)sc3n2)cc1	p53null 39C kill inconclusive, GPR32 ag inconclusive
COc1ccc(NC(=O)CSc2nnc(NC(=O)NC3CCCCC3)s2)cc1OC	p53null 39C kill 11µM, p53null 32C tox 13µM
Nc1c(C(=O)Nc2ccc(Br)cc2)sc2nc(-c3ccncc3)ccc12	none
Nc1c(C(=O)Nc2ccc(C(F)(F)F)cc2)sc2nc(-c3cccs3)ccc12	GPR32 ag 71
O=C(Nc1cccc2nn(-c3ccc(F)cc3)cc12)c1ccccn1	none (no result: p53null 39C kill, GALC G270D up, p53null 32C tox, FH mod, GPR32 ag)
Cc1ccc(NC(=O)CN2C(=O)N/C(=C\c3cccn3-c3ccc(C(=O)NS(C)(=O)=O)cc3)C2=O)cc1	NTMT1 inh 79.4µM (no result: p53null 39C kill, GALC G270D up, p53null 32C tox, FH mod, GPR32 ag)
CCc1ccccc1NC(=O)C1CCN(C2=NS(=O)(=O)C(c3ccc(C)c(C)c3)=C2C)CC1	GPR32 ag 89.4
CC(Nc1nc(-c2ccccc2C(F)(F)F)nc2ccccc12)c1ccc(-c2ccncc2)cc1 (stereo not drawn)	none (no result: p53null 39C kill, GALC G270D up, p53null 32C tox, FH mod, GPR32 ag)
CC1(C)CC(NC(=O)C(=O)Nc2ccc(Br)cc2)CC(C)(C)N1	none (no result: p53null 39C kill, GALC G270D up, p53null 32C tox, GPR32 ag)
O=C1CCSc2ccc(S(=O)(=O)Nc3ccc(Cl)c(C(F)(F)F)c3)cc2N1	GPR32 ag 71
Cc1cccc(-n2ncc3c(N4CCCC4)ncnc32)c1	none (no result: GALC G270D up, FH mod, NTMT1 inh, GPR32 ag)
O=C(CCc1ccccc1)NCCc1csc(-c2cccc(F)c2)n1	GPR32 ag 85.5
CCOc1cccc(NC(=O)C2CC(=O)N(C)C(=Nc3ccc(F)cc3)S2)c1 (stereo not drawn)	FH mod inconclusive, GPR32 ag 77.6
COc1ccc(NS(=O)(=O)c2ccc3c(c2)NC(=O)CCS3)c(OC)c1	NTMT1 inh inconclusive
CN(CC(=O)N(Cc1ccc(C2CCCCC2)cc1)c1ccc(C(=O)O)c(O)c1)S(=O)(=O)c1c(F)c(F)c(F)c(F)c1F	NTMT1 inh 31.6µM (no result: p53null 39C kill, GALC G270D up, p53null 32C tox, GPR32 ag)
COc1ccc(-c2cc(C(F)(F)F)nc(SCC(=O)NC(C)c3ccccc3)n2)cc1 (stereo not drawn)	GPR32 ag 106
Cc1ccc(S(=O)(=O)Nc2ccccc2C(=O)Nc2ccc(-c3ccccc3)cc2)cc1	none (no result: p53null 39C kill, GALC G270D up, p53null 32C tox, FH mod, GPR32 ag)
CN(C)CC=CC(=O)Nc1cc2c(Nc3ccc(F)c(Cl)c3)ncnc2cc1O[C@H]1CCOC1	NTMT1 inh 22µM (no result: p53null 39C kill, GALC G270D up, p53null 32C tox, GPR32 ag)
CCCCN1C(C(=O)c2ccccc2)=C(OC(=O)CC)c2ccccc2S1(=O)=O	p53null 39C kill inconclusive, p53null 32C tox 13µM
O=C(CSc1nc(=O)n(CCN2CCOCC2)c2c1CCC2)Nc1cccc(Cl)c1	none
Cc1ccc2nc(/C(C#N)=C/c3ccc(-c4ccc(F)cc4F)o3)[nH]c2c1	p53null 39C kill 7.94µM, NTMT1 inh inconclusive
Cc1cc2c(cc1C1(c3ccc(C(=O)O)cc3)CC1)C(C)(C)CCC2(C)C	none (no result: p53null 39C kill, GALC G270D up, p53null 32C tox, FH mod, GPR32 ag)
CN1CCN(c2nc3c(S(=O)(=O)c4ccc(Cl)cc4)nnn3c3ccsc23)CC1	NTMT1 inh 79µM
Cc1nc(-c2ccc(F)cc2)sc1CCNC(=O)c1ccco1	none
CC1=C(c2ccc(C(C)C)cc2)S(=O)(=O)N=C1N1CCC(C(=O)NCCc2ccco2)CC1	GPR32 ag 63.9
CCCCC(=O)N1CCN(c2nc3c(C)c(C)ccc3s2)CC1	GPR32 ag 69
Cc1ccc(-n2ncc3c(N4CCN(C)CC4)ncnc32)cc1C	NTMT1 inh inconclusive, GPR32 ag 74.9
O=C(NCCc1csc(-c2ccc(F)cc2)n1)c1ccco1	GPR32 ag 109.1
Cc1ccc(C(=O)Oc2ccc(-c3nc4ccccc4[nH]3)cc2)cc1Br	none (no result: p53null 39C kill, GALC G270D up, p53null 32C tox, FH mod, GPR32 ag)
OCCN(CCO)c1nc(N2CCCCC2)c2nc(N(CCO)CCO)nc(N3CCCCC3)c2n1	NTMT1 inh inconclusive, GPR32 ag 108! (no result: p53null 39C kill, p53null 32C tox)
O=C(CN1C(=O)N/C(=C\c2cccn2-c2cccc(C(=O)O)c2)C1=O)Nc1cccc(Cl)c1	NTMT1 inh 79.4µM (no result: p53null 39C kill, GALC G270D up, p53null 32C tox, FH mod, GPR32 ag)
CCCNC(=O)c1ccc2c(c1)nc1n2CCCCC1	p53null 39C kill 10µM, p53null 32C tox 12.6µM
Cc1ccc(C)c(-c2[nH]c3c(c2-c2c(-n4cccc4)n(C)c(=O)[nH]c2=O)c(=O)[nH]c(=O)n3C)c1	NTMT1 inh 89µM
Cc1cc(F)ccc1NC(=O)c1sc2nc(-c3cccs3)ccc2c1N	GPR32 ag 67
Cc1c(C(=O)OCc2ccco2)[nH]c2c1C(=O)CC(c1ccco1)C2 (stereo not drawn)	none (no result: p53null 39C kill, GALC G270D up, p53null 32C tox, FH mod, GPR32 ag)
C=C1C[C@H]2C=Nc3cc(OCCCOc4cc5c(cc4OC)C(=O)N4CC(=C)C[C@H]4C=N5)c(OC)cc3C(=O)N2C1	none (no result: p53null 39C kill, GALC G270D up, p53null 32C tox, FH mod, GPR32 ag)
Nc1ccc2cc3ccc(N)cc3nc2c1	NTMT1 inh 35.5µM (no result: p53null 39C kill, p53null 32C tox)
O=C(Nc1ccc(N2CCN(c3ccc(F)cc3)CC2)c(C(=O)O)c1)c1cccs1	NTMT1 inh 89.1µM
CC1(CCOC2OC(CO)C(O)C(O)C2O)CCC23OC2(C1)C(O)CC1C(C)(C(=O)O)CCCC13C (stereo not drawn)	none (no result: p53null 39C kill, GALC G270D up, p53null 32C tox, GPR32 ag)
CCC(=O)N1CCc2cc(Br)cc(S(=O)(=O)CCC(=O)N3CCN(c4cccc(C)c4)C(C)C3)c21 (stereo not drawn)	NTMT1 inh inconclusive
